# Assay results published in PubChem BioAssay AID596 (National Center for Advancing Translational Sciences (NCATS), 2007).
# In all, about 71,000 compounds went through this assay and about 1,400 (2%) were called active. Inconclusive results (about 3%) are left out. Calls come from the whole dose curve; as a rule, active = well fitted curve in the direction sought with a large enough effect; inconclusive = small, poorly fitted or top-dose-only effect; inactive = no such curve, though single readings can be large or run the other way. Shown is part of a subset that was picked to be rich in actives. Non-standard residues stand in square brackets, D forms with d. Residues, ends and D or L forms follow the SMILES beside them. ξ: configuration not given here. ξV = CC(C)C(N)C(=O)O
# Molecular target: Microtubule-associated protein tau (Homo sapiens) (UniProt P10636)
# Assay: qHTS Assay for Tau Filament Binding;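 note: actives lower thioflavin S fluorescence by blocking filaments or displacing dye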
# Settings: recombinant tau filaments, thioflavin S fluorescence, 15 h, filaments grown with octadecylsulfate alongside compound; series mostly up to 57.1 µM; activity change, negative = inhibition: at the top concentration
# How it was run: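 His-tagged recombinant human tau (exons 2, 3 and 10 included), 1 uM, was induced to fibrillize by 30 uM sodium octadecylsulfate with compound present. After 15 h at 37 C, thioflavine S fluorescence (ex 450, em 510 nm) was read.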
# % is set by controls: 0 for no effect and ±100 for the full control effect; potency is the fitted concentration of half-maximal effect.
# Chain of Microtubule-associated protein tau (Homo sapiens) (P10636 whole entry, looked up): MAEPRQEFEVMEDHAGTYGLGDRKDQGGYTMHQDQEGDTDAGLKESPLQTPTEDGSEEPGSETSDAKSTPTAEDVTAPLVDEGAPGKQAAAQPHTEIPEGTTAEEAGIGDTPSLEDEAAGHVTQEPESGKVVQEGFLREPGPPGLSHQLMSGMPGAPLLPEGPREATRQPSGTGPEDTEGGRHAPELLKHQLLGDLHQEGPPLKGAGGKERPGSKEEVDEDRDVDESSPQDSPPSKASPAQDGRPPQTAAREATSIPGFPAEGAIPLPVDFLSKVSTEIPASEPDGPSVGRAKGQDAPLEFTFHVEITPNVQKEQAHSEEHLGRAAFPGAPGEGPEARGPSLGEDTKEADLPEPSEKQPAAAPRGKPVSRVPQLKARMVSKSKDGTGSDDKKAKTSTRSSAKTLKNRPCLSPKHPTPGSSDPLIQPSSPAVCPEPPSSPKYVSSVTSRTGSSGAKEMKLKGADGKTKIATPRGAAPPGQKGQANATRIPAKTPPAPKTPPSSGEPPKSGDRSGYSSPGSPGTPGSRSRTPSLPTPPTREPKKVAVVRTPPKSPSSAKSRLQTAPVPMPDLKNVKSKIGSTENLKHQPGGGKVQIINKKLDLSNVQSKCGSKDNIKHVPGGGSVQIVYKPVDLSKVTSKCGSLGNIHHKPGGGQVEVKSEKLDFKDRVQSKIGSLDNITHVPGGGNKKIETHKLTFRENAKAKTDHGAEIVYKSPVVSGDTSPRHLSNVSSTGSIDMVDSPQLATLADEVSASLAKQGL
SMILES,"activity change, negative = inhibition",Potency
CCCC1CC(C)(C(=O)Cn2[nH]c(=O)ccc2=O)OC1=O (stereo not drawn),0% (inactive),–
Cc1cccc(C(=O)O)c1,0.9% (inactive),–
Cc1ccccc1C(=O)O,1% (inactive),–
CCCCC(CC)CN (stereo not drawn),–,inactive
CCCCCCCCCCCC(=O)O,–,inactive
COc1ccc(OC)c(Nc2nc(-c3ccc(O)c(O)c3)cs2)c1,–,20 µM (active)
O=NO,–,inactive
COC(=O)CCCCCN1C(=O)NC(c2ccc(-c3ccccc3)cc2)C(C(=O)OCc2ccccc2)=C1C (stereo not drawn),-3.4% (inactive),–
CCCCNC(=O)c1ccccc1NC(=O)c1ccccc1N(C)S(C)(=O)=O,-10.5% (inactive),–
Cc1ccc2oc(=O)ccc2c1,4.9% (inactive),–
COCCCNC(=O)CSc1nc2ccc(N3CCOCC3)cc2c(=O)n1CCc1ccccc1,-17.5% (inactive),–
CC(=O)NC(C(=O)NCC(N)=O)C(C)C (stereo not drawn) (Ac-[ξV]-Gly-NH2),-2.7% (inactive),–
COCCNc1ncnc2ccc(-c3ccccc3CN(C)C)cc12,4.2% (inactive),–
CCC[C@@H]1C[C@@]1(CCC)[C@@H](NC(=O)c1ccccc1)c1ccc(C(=O)OC)cc1,9.7% (inactive),–
C[N+](C)(C)CCCCCNCC12CC3CC(CC(C3)C1)C2,–,31.6 µM (active)
c1ccc(-c2oc3ncnc(N4CCOCC4)c3c2-c2ccccc2)cc1,1.3% (inactive),–
Cc1c(C(=O)OCC(=O)N(CCC#N)c2ccccc2)oc2c1ccc1ccccc12,7.5% (inactive),–
CCCC[C@H]1C(=O)N(c2ccccc2)N(c2ccc(O)cc2)C1=O,-14.5% [at 25.6 µM] (inactive),–
CCOC(=O)c1ccn(-c2nc(-c3ccco3)cc(C(F)(F)F)n2)n1,-22.9% (inactive),–
CCOc1ccccc1N=C1NC(=O)CS1,-6% (inactive),–
C[N+](C)(CCCCCC[N+](C)(C)CCCN1C(=O)c2cccc3cccc(c23)C1=O)CCCN1C(=O)c2cccc3cccc(c23)C1=O,–,2 µM (active)
Cc1cccn2c(=O)c3cc(C(=O)NCc4ccccn4)n(C)c3nc12,9.9% (inactive),–
Cc1ccc(C2CC(c3cccc(Br)c3)n3nc(N)nc3N2)cc1 (stereo not drawn),-30% (inactive),–
Nc1cc(=O)nc(SCc2ccccc2)n1Cc1ccco1,-10.8% (inactive),–

SMILES,"activity change, negative = inhibition",Potency
C/C(=C\c1ccco1)C1Nc2cccc3cccc(c23)N1,–,15.8 µM (active)
COc1cccc(Nc2ncc3ncc(=O)n(C4CC4)c3n2)c1,–,12.6 µM (active)
C[C@@H]1O[C@@H](O[C@@H]2[C@@H](O)[C@H](OCCc3ccc(O)c(O)c3)O[C@H](CO[C@@H]3O[C@H](CO)[C@@H](O)[C@H](O)[C@H]3O)[C@H]2OC(=O)/C=C/c2ccc(O)c(O)c2)[C@H](O)[C@H](O)[C@H]1O,5.1% (inactive),–
COc1ccccc1-c1nc(N2CCN(C)CC2)c2ccccc2n1,-25.5% (inactive),–
CCOC(=O)CSc1nnc(NC(=O)c2cccc(S(=O)(=O)N3CCCCC3)c2)s1,5.8% (inactive),–
CC(=O)c1cccc(S(=O)(=O)N2CCC(n3nnc4cc(F)ccc43)CC2)c1,-5.9% (inactive),–
COC(=O)[C@@]1(C)C=C[C@@H](Cc2ccccc2)N1C(C)=O,-6.5% (inactive),–
O=C(O)/C(=C/c1c(C(=O)O)[nH]c2cc(Cl)cc(Cl)c12)c1ccccc1,-6.4% (inactive),–
Oc1ccc(-c2csc(Nc3cccnc3)n2)cc1,-0.1% (inactive),–
CCN1C(=O)c2cccc3c(N)ccc1c23,–,25.1 µM (active)
COCC(C)NC(=O)c1ccc(Cl)c(Cl)c1 (stereo not drawn),6.1% (inactive),–
O=C(CSc1nnc(-c2ccco2)o1)NCC(=O)c1ccccc1,-5.7% (inactive),–
O=C(CSc1nnc(Cc2ccccc2)n1-c1ccccc1)N1CCOCC1,-4% (inactive),–
COc1cccc(-c2nc(Nc3ccncc3)c3ccccc3n2)c1,105% (inactive),–
COc1ccc(N2C(=O)c3cccc4cccc(c34)C2=O)nn1,9.7% (inactive),–
CC(C)(C)[Si](OCC[C@@H]1C[C@@]1(C)[C@@H](NP(=O)(c1ccccc1)c1ccccc1)c1ccccc1)(c1ccccc1)c1ccccc1,-2.3% (inactive),–
CCOc1ccc(NCCC(=O)c2ccc3c(c2)OCO3)cc1,–,25.1 µM (active)
CC(C)[C@H](CO)Nc1nc(Nc2cc(N)cc(Cl)c2)c2ncn(C(C)C)c2n1,–,31.6 µM (active)
CC(=O)N1[C@H](C)C=C[C@]1(Cc1ccccc1)C(=O)NCc1ccccn1,0.2% (inactive),–
CC(C)n1c(SCC(=O)Nc2ccccc2N2CCCCC2)nc2c1c(=O)n(C)c(=O)n2C,5% (inactive),–
CCCCCC(=O)Nc1ccc2oc(-c3ccncc3)nc2c1,-29.6% (inactive),–
Cc1ccc(C)n1C(Cc1ccccc1)C(=O)O (stereo not drawn),28.1% (inactive),–
Cc1cc(C(=O)O)ccc1[N+](=O)[O-],-1.2% (inactive),–
O=C1NC(=O)[C@@](Cc2ccccc2)(c2cccnc2)N1,-0.4% [at 11.4 µM] (inactive),–
